Assay results: the supplement of paper PMC10338343
± gives the standard deviation. Over roughly 3,700 sequences, “pre-steady-state target cleavage rate” has its median near 0.02; the highest 2% begin near 0.23. For the sample, the highest values were picked, then their nearest neighbours and some sequences at random.

test system: MILI (PIWIL2) piRISC loaded with Kctd7 piRNA (26 nt); assay: pre-steady-state target cleavage rate (min^-1); MIWI and MILI are mouse PIWI proteins and EfPiwi is from a freshwater sponge; tags in brackets are library labels; higher = faster piRNA-guided slicing of the target; conditions: guide: Kctd7 piRNA 5'p-UGUUAAUCUCUCAGAGAAGGUGACAG; auxiliary factor: 500 nM mouse GTSF1
Method: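 Cleave-'n-Seq: a library of target RNAs (target site embedded in constant flanks, ACAGCATTCCGCGTTAGTGATATCCG... 5' flank; DNA-blocked outside the site) at 0.1 nM was incubated with 1 nM active mouse MILI or MIWI piRISC (synthetic 5'-monophosphorylated piRNA guide) with or without 500 nM mouse GTSF1 at 33 °C for 1 min to 16 h. Uncleaved targets were sequenced and normalised to non-target controls, and the pooled three trials were fitted to a burst-and-steady-state model to give the pre-steady-state cleavage rate (min^-1; k3 is constrained to at most 1e-4). Sequence is the target site only; target names encode pairing extent (gX:gY) and contiguous / 1-mismatch / 2-mismatch / bulge geometry. Fits with R² ≤ 0 are excluded.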

| Sequence | pre-steady-state target cleavage rate |
| --- | --- |
| UAGUGUGUCACCUUCUCUGAGAGAUUAACC [g2:g25:cont:t1C] | 0.202 ± 0.014 |
| UAGUGACCCACCUUCUCUGAGAGAUUAACA | 0.286 ± 0.039 |
| UAGUCUGUCACCUUCUCUGAGAGUAUUAACA | 0.173 ± 0.013 |
| UAGUGAGUCACCUUCUCUCAGAGUUUAACA | 0.0248 ± 0.0099 |
| UAGUCUGUCACCUUCUGUGAGAGUUUAACA | 0.0702 ± 0.016 |
| UAGUGACUCUCCUUCUGUGAGAGAUUAACA | 0.0558 ± 0.01 |
| UAGUGACAGUGGAACUCUGAGAGUUAAACA | < 0.0001 |
| UAGUGUGUCACCUUCUCUGAGAGAUUAAA | 0.234 ± 0.064 |
| UAGUGACAGACCUUGUCUGAGAGAUUAACA | 0.0481 ± 0.0096 |
| UAGUCUGUCACCUUCUCUGUGAGUUUAACA | 0.0314 ± 0.0059 |
| UAGUCUGUCACCUUCUCUGAGAGAUUAAUCA | 0.258 ± 0.041 |
| UAGUGACUGUCCUUCUCUGAGAGAUUAACA | 0.2 ± 0.016 |
| UAGUCUGUCACCUUCUCUGAGAAAUUAACA | 0.143 ± 0.018 |
| UAGUGACUCACCUUCUGUGAGAGUUUAACA | 0.0308 ± 0.01 |
| UAGUGACAGUGCUUCUCUGAGAGAUUAACC [g2:g19:cont:t1C] | 0.0223 ± 0.0053 |
| UAGUCUGUCACCUUCUCUGAGAGUUUAACA | 0.238 ± 0.04 |
| UAGUGAGUCAGCUACUCUGAGAGAUUAACA | 0.135 ± 0.01 |
| UAGUGUGUGCACCUUCUCUGAGAGAUUAACA | 0.195 ± 0.021 |
| UAGUGACAGACCUUCUCUGAGAAAUUAACA | 0.0522 ± 0.015 |
| UAGUGAGUCACCUUCUCUGAGAGAUCUAACA | 0.171 ± 0.035 |
| UAGUCUGUCACCUUCUCUGAGAGAAUUAACA | 0.32 ± 0.051 |
| UAGUCUGUCAGCUUCACUGAGAGAUUAACA | 0.0681 ± 0.0072 |
| UAGUGACUCACCUUCUGUGAGAGAUUUUGA | 0.00903 ± 0.0039 |
| UAGUGUGUCACCUUCUCUGAGAGAUUGACA | 0.25 ± 0.063 |
| UAGUCUGUCACCUUCUCUGAGAGAUUAACC [g2:g26:cont:t1C] | 0.173 ± 0.013 |

| Sequence | pre-steady-state target cleavage rate |
| --- | --- |
| UAGUGAGUCACCUUCUCUGAGAGAUAUAACA | 0.347 ± 0.046 |
| UAGUGAGUCACCUUCUCUGUGAGAUAAACA | 0.0242 ± 0.0096 |
| UAGUCUGUCACCUUCUCUGAGAGAUCUAACA | 0.258 ± 0.054 |
| UAGUGUGUCACCUUCUCGAGAGAUUAACA | 0.0644 ± 0.013 |
| UAGUCUGUCACCUUCUCUGAGAGUAUAACA | 0.122 ± 0.022 |
| UAGUGUGUCACCUUCUCCGAGAGAUUAACA | 0.373 ± 0.1 |
| UAGUGUGUCACCUUCCCUGAGAGAUUAACA | 0.301 ± 0.056 |
| UAGUGAGAUCACCUUCUCUGAGAGAUUAACA | 0.178 ± 0.015 |
| UAGUCUGUGACGUUCUCUGAGAGAUUAACA | 0.147 ± 0.01 |
| UAGUGAGUCACCUUCUCUGAGAGAAUUAACA | 0.318 ± 0.059 |
| UAGUGACAGUGCUUCUCUGAGAAAUUAACA | 0.00916 ± 0.0047 |
| UAGUGUGUCACCUUCUCUGAGAGAUGUAACA | 0.159 ± 0.029 |
| UAGUGACUCACCUUCUCUGAGAGAUUAUACA | 0.114 ± 0.021 |
| UAGUGAGUCACCUUCUCUGAGAGAUAACA | 0.107 ± 0.038 |
| UAGUCUGUCACCUCUCUGAGAGAUUAACA | 0.208 ± 0.018 |
| UAGUCUCUCACCUUCUCUGAGAGAUAAACA | 0.0206 ± 0.0076 |
| UAGUGUCUCACCUUCUCUGAGAGUUUAACA | 0.286 ± 0.038 |
| UAGUGACUCACCUAGUCUGAGAGAUUAACA | 0.0896 ± 0.0089 |
| UAGUGAGUCACCUUCUCAGAGAGAUUAACA | 0.173 ± 0.022 |
| UAGUGACUCAGCUUGUCUGAGAGAUUAACA | 0.112 ± 0.0088 |
| UAGUGUCAGACCUUCUCUGAGAGAUUAACA | 0.108 ± 0.012 |
| UAGUGUGUCACCUUCUCUGAGAGAUUCAACA | 0.219 ± 0.038 |
| UAGUGUGUCACCUUCUCUGAGAGAUUACCA | 0.197 ± 0.037 |
| UAGUGACAGUCCUUCUCUGUGAGAUUAACA | 0.033 ± 0.0057 |
| UAGUGAGUCACCUUCUCUGAGAGAGUUAACA | 0.257 ± 0.044 |

| Sequence | pre-steady-state target cleavage rate |
| --- | --- |
| UAGUGUGUCAGCUUCUCUGUGAGAUUAACA | 0.0415 ± 0.0032 |
| UAGUGAGUCACCUUCUCUGAGAGAUUAACA [g2:g24:cont:t1A] | 0.25 ± 0.021 |
| UAGUGUGACACCUUCUGUGAGAGAUUAACA | 0.123 ± 0.015 |
| UAGUGAGUCACCAUCUCUGACAGAUUAACA | 0.0409 ± 0.0068 |
| UAGUGAGUCACCUUCCUGAGAGAUUAACA | 0.119 ± 0.038 |
| UAGUGUGUCACCUUUCUCUGAGAGAUUAACA | 0.187 ± 0.016 |
| UAGUGACACACCUUCUCUGAGAGAUUACA | 0.0753 ± 0.023 |
| UAGUCUGUCACCUUCUCUCUGAGAUUAACA | 0.00967 ± 0.0028 |
| UAGUCUGUCACCUUCUCUGAGAGAUUAACA [g2:g26:cont:t1A] | 0.22 ± 0.013 |
| UAGUCUGUCACCUUCUCUAAGAGAUUAACA | 0.138 ± 0.0097 |
| UAGUGAGUCACCUUCUCUGAGAGAUUACCA | 0.251 ± 0.05 |
| UAGUGACAGUCCUUCUCUGAGAGAUUACCA | 0.00831 ± 0.0032 |
| UAGUGAGUCACCUUCUCUGAGAGAUAAACA | 0.249 ± 0.052 |
| UAGUGUGUCACCUUCUCAGAGACAUUAACA | 0.117 ± 0.025 |
| UAGUGAGUCACCUUCACAGAGAGAUUAACA | 0.0664 ± 0.0081 |
| UAGUGAGUCACCUUCUCUGAGAGAUUAACCA | 0.219 ± 0.017 |
| UAGUCUGUCACCUUCUCUGAGAGGUUAACA | 0.198 ± 0.025 |
| UAGUGACAGACGCUUCUCUGAGAGAUUAACA | 0.0399 ± 0.0079 |
| UAGUCAUGUCACCUUCUCUGAGAGAUUAACA | 0.238 ± 0.023 |
| UAGUGACAGUCCUUGUGUGAGAGAUUAACA | 0.0291 ± 0.0078 |
| UAGUGACAGACCUUGUCUGACAGAUUAACA | 0.0121 ± 0.0036 |
| UAGUCAGUCACCUUCUCUGAGAGAUUAACA | 0.249 ± 0.016 |
| UAGUGUGUCACCUUCUUUGAGAGAUUAACA | 0.229 ± 0.016 |
| UAGUGACACACCUUCUCUGAUGAGAUUAACA | 0.00949 ± 0.0043 |
